# Test results as given in the supplement of paper PMC6378613.
# Compound: Cc1ccc(-c2ccc3c(ccc4sc5c(c43)NC[C@@H](C)NC5=O)n2)cn1
# Test: kinase activity remaining relative to vehicle control; higher = less inhibition
# Experimental: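 In vitro radiometric kinase profiling of the MK2 inhibitor PF-3644022 at 0.1, 1 and 10 µM against a panel of kinases (MRC International Centre for Kinase Profiling, Dundee). Read-out is % kinase activity remaining relative to the vehicle control, mean of n=2.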
# Chain of UniProt P16234 (P16234 whole entry, looked up): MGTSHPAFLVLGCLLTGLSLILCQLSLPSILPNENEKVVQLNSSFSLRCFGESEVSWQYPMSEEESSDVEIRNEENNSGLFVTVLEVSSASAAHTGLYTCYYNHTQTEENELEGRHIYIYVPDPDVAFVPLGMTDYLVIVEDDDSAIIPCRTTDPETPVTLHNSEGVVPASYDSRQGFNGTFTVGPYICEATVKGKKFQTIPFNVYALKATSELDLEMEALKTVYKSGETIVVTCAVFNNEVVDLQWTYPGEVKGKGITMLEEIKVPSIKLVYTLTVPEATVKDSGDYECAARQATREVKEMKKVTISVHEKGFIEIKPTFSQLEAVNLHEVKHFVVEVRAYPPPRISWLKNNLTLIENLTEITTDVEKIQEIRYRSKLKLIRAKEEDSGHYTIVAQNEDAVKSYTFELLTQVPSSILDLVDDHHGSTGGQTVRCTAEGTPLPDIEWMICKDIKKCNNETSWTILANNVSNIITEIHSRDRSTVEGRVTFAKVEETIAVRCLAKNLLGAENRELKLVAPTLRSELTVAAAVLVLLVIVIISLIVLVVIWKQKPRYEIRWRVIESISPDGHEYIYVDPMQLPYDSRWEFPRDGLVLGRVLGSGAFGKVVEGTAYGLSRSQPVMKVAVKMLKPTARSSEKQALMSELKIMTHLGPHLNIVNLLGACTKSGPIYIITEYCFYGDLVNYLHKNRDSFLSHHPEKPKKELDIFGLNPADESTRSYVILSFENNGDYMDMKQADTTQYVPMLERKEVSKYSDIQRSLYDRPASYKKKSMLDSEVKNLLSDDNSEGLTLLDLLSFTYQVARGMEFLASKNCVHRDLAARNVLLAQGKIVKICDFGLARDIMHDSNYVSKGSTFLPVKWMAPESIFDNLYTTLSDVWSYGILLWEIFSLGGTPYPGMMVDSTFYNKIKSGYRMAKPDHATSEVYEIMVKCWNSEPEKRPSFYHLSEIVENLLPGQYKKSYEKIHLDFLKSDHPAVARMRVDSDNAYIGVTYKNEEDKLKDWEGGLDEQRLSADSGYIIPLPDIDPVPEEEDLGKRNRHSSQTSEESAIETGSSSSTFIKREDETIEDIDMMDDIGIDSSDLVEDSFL
# Chain of UniProt O00141 (O00141 whole entry, looked up): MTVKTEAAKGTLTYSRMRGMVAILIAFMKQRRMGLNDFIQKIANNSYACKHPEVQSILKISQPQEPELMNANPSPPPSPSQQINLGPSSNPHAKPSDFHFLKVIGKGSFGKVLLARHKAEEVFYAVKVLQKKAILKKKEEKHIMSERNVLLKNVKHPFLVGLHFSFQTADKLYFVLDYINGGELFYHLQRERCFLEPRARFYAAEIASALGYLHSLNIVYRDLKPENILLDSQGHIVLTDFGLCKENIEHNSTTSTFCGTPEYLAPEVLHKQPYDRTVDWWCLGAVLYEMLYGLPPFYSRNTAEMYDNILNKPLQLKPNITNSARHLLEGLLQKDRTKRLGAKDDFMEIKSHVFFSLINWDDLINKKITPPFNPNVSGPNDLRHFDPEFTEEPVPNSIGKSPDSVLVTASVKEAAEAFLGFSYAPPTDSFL
# Chain of UniProt Q9HC98 (Q9HC98 whole entry, looked up): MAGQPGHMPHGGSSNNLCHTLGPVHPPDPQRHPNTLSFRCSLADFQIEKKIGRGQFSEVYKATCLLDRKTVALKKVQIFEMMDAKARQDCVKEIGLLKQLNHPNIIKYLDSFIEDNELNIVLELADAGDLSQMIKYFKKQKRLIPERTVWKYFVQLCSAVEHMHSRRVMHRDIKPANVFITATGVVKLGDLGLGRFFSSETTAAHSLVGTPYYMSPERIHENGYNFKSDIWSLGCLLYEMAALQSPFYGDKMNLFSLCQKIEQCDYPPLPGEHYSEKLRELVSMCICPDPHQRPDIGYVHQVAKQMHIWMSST
# Chain of UniProt P80192 (P80192 whole entry, looked up): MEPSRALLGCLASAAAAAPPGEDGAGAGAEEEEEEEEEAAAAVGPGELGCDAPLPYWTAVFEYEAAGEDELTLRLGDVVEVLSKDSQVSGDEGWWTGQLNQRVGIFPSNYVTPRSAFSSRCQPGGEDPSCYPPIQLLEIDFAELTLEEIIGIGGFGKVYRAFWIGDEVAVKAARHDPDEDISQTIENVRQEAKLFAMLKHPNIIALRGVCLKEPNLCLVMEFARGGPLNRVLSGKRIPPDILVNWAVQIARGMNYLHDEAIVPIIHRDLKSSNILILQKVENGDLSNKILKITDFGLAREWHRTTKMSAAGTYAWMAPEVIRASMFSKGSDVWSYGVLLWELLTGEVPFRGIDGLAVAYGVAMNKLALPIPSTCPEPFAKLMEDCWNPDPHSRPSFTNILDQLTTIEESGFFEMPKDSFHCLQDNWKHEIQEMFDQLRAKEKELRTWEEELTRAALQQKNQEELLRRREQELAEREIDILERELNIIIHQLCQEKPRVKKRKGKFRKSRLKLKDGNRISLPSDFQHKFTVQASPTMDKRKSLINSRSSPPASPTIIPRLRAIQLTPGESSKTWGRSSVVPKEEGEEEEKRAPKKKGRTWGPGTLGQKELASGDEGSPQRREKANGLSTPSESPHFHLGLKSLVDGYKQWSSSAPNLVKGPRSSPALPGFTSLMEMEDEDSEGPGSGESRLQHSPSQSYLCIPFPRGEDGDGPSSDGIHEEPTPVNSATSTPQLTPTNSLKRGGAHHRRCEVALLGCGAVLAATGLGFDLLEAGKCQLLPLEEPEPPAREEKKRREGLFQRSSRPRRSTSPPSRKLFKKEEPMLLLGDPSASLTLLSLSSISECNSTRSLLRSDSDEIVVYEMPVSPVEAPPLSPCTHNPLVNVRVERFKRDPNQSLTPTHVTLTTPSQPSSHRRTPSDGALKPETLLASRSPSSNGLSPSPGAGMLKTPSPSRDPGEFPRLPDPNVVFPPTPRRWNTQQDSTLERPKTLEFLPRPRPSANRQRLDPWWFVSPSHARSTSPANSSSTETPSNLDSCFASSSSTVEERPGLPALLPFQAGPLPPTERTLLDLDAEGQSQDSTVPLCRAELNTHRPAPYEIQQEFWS
# Chain of UniProt Q9P289 (Q9P289 whole entry, looked up): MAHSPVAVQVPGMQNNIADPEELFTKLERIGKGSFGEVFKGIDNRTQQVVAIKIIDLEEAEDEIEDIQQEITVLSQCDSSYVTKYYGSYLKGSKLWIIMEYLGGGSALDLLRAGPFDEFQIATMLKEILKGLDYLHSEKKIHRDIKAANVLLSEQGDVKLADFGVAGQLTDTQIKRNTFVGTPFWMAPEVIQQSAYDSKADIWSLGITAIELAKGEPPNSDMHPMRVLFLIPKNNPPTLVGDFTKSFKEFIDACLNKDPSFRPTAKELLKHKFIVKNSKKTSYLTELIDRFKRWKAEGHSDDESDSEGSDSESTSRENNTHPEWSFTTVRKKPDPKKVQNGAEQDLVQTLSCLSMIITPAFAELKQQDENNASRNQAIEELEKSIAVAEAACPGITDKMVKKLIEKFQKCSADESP
# Chain of UniProt Q7KZI7 (Q7KZI7 whole entry, looked up): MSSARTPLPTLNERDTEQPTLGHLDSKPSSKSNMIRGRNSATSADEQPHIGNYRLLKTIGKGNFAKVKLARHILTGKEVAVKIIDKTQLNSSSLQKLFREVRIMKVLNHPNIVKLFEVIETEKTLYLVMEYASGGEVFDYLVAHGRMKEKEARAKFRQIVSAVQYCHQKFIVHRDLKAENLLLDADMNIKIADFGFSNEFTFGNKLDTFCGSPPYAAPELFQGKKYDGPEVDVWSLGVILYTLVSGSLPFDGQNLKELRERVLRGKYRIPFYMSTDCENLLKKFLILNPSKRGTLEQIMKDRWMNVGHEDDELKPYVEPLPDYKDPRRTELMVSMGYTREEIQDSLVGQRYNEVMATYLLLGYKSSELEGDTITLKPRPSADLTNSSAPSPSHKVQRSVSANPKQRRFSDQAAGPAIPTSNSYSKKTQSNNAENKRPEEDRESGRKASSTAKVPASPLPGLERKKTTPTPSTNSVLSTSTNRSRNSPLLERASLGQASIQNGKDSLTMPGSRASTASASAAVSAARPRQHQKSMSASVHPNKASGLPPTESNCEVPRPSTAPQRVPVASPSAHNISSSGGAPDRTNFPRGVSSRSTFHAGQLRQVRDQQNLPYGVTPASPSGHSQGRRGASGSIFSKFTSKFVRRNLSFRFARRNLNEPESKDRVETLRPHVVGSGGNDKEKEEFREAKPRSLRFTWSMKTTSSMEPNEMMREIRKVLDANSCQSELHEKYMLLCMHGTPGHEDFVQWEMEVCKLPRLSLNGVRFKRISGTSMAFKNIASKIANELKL
# Chain of UniProt Q9NWZ3 (Q9NWZ3 whole entry, looked up): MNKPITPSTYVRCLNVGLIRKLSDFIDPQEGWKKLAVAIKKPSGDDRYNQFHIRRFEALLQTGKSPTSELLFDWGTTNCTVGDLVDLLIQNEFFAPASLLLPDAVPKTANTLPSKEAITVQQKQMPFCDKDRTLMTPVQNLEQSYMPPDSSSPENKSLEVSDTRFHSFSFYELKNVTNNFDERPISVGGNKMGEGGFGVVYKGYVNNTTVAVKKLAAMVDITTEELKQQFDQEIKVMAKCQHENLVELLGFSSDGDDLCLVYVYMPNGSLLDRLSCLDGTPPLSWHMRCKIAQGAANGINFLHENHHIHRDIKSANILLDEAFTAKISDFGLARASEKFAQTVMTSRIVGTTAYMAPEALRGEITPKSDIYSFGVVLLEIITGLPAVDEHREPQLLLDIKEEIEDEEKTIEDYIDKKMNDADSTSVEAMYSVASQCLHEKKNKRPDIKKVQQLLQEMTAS
# Chain of UniProt Q9Y6E0 (Q9Y6E0 whole entry, looked up): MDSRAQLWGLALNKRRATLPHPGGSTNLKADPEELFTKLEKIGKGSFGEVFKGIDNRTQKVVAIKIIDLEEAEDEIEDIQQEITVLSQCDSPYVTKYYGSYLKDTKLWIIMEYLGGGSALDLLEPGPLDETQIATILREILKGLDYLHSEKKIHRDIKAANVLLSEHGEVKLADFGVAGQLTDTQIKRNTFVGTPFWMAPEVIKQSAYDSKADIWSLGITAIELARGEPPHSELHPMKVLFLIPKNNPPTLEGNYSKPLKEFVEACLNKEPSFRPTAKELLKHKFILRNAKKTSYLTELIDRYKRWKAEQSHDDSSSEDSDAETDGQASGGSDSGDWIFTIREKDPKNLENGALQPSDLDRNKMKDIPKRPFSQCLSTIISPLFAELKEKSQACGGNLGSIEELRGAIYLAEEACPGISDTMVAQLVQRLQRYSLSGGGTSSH
Target,kinase activity remaining (inhibitor concentration 0.1 µM) [%],kinase activity remaining (inhibitor concentration 1 µM) [%],kinase activity remaining (inhibitor concentration 10 µM) [%]
MINK1 (UniProt Q8N4C8),98,97,40
MKK1,101,97,69
MARK2 (UniProt Q7KZI7),116,113,95
NEK6 (UniProt Q9HC98),109,96,66
MST4 (UniProt Q9P289),99,101,91
MLK1 (UniProt P80192),99,95,60
SGK1 (UniProt O00141),116,112,112
p38 beta MAPK,118,126,117
IRAK4 (UniProt Q9NWZ3),94,62,24
PKD1 (UniProt P98161),96,96,48
JNK2 (UniProt P45984),123,111,107
ROCK 2,112,96,95
PDGFRA (UniProt P16234),104,108,104
MST3 (UniProt Q9Y6E0),118,109,108
